The nature of experiment [1]: inhibitors of CD8+ T cell-vesicle binding, pilot screen, LFA-1/ICAM-1 modulator project, MLPCN validation set, flow cytometry (AID 2523;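 active = response below a set limit, under 55% cells CD8-positive and vesicle-bound, and CD8 cells' 90th-percentile brightness under 279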;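 for vesicle binding response: mean PE anti-B7-1 fluorescence of CD8+ cells relative to row control; 100% = QL9-loaded vesicles with DMSO vehicle in the same plate row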). The note with it: 2C mouse CD8+ T cells, at 7 µM, stronger effect = lower value; double positive events: measured here: CD8+/vesicle+ event percentage. In general terms: In flow cytometry, cells or beads pass a laser one at a time.
Experiment [2] deals with Integrin beta-1 (Homo sapiens) + Integrin alpha-4 (Homo sapiens) (UniProt P13612+P05556). Briefly: inhibition of HUTS-21 binding to VLA-4, pilot screen, VLA-4 allosteric modulator project, U937 cells, HUTS-21 mAb, flow cytometry, validation set (AID 2674;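 active = inhibition above 50%, about 3 SD of the validation set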;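 note: antibody binding induced by the VLA-4 ligand LDV present at three times its Kd; 0% = LDV ligand with antibody and no compound and 100% = antibody without LDV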). The note with it: HUTS-21 LIBS mAb binding, at 6.7 µM, stronger effect = higher value, binding induced by LDV ligand.
Integrin beta-1 (Homo sapiens) + Integrin alpha-4 (Homo sapiens), sequence (P05556 whole entry, looked up): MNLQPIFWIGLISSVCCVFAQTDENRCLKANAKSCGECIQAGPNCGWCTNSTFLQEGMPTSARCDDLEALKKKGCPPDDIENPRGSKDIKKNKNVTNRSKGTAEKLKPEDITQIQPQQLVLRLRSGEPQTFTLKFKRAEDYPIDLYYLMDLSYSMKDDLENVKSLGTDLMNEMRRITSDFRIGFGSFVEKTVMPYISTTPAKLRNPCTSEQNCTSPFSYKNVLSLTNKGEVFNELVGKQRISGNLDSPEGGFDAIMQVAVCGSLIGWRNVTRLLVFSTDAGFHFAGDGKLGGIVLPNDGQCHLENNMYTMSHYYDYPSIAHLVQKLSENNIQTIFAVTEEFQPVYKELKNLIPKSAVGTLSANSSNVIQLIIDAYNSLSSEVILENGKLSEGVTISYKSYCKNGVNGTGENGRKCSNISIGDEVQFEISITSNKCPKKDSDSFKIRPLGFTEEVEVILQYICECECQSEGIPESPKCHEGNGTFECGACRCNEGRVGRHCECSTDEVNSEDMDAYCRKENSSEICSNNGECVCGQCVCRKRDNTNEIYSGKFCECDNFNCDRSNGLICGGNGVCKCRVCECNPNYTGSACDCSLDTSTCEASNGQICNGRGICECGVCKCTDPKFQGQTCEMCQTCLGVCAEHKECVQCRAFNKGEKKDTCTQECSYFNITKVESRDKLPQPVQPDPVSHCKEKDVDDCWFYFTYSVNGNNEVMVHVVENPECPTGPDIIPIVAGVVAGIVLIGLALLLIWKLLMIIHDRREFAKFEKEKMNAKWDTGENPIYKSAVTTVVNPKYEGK
Integrin beta-1 (Homo sapiens) + Integrin alpha-4 (Homo sapiens), sequence (P13612 whole entry, looked up): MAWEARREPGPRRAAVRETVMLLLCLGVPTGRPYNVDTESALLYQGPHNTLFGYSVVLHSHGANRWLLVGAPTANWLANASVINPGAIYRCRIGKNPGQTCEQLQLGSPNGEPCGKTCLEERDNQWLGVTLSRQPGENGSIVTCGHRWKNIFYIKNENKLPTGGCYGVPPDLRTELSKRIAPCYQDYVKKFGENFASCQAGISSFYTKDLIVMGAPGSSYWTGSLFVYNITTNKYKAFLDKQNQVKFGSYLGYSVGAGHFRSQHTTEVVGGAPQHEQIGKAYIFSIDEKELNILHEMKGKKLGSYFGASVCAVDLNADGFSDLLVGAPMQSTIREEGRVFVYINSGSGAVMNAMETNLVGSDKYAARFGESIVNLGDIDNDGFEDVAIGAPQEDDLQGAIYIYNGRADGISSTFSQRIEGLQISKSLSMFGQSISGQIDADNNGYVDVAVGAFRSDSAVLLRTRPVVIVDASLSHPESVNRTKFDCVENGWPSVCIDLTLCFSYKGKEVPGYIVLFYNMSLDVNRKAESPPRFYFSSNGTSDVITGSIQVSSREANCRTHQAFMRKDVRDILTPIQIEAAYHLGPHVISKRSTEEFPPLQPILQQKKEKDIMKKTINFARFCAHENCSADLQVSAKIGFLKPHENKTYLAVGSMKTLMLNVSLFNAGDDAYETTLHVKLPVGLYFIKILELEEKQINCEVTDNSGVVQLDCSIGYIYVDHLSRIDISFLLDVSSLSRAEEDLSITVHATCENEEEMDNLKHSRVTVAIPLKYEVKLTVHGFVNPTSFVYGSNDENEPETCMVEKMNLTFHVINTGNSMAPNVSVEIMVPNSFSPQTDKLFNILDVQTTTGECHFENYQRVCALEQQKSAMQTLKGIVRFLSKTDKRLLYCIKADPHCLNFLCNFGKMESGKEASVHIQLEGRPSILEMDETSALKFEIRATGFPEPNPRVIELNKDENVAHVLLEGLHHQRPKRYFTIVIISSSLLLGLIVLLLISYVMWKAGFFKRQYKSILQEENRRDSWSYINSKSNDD
A short description of experiment [3]: superoxide lowering in aged yeast cells, pilot screen, validation compound set (AID 2706;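 active = superoxide response below 65% of plate, a cut near 3 SD across the whole screen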;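 note: yeast exposed to compound for one week at 30 degrees C before staining; 100% = mean of all compound wells on the same plate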). The note with it: S. cerevisiae aging, superoxide DHE fluorescence; at 10 µM, stronger effect = lower value.
Experiment [4] addresses Beta-adrenergic receptor kinase 1 (Homo sapiens) (UniProt P25098). Kind of experiment: GRK2 binders displacing RNA aptamer, biochemical, validation, human GRK2, bead flow cytometry (AID 488806;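 active = aptamer binding inhibition above 30%, about 3 SD of noise from non-fluorescent compounds; inactive = inhibition at or below 30%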). The note with it: bead-bound GRK2, FAM-aptamer displacement, at 10 µM, stronger effect = higher value.
In experiment [5] the target is Beta-2 adrenergic receptor (Homo sapiens) (UniProt P07550). Briefly: beta2AR agonists driving receptor internalization, pilot screen, cell-based, FAP fluorogen, flow cytometry, validation set (AID 504459;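 active = percent response above 42, roughly 3 SD of non-fluorescent test compounds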;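 note: agonist-driven loss of surface beta2AR via internalization measured by FAP dye flow cytometry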). The note with it: Am2.2-beta2AR cells, FAP surface receptor flow cytometry; at 10 µM; stronger effect = higher value.
Beta-2 adrenergic receptor (Homo sapiens), sequence (P07550 whole entry, looked up): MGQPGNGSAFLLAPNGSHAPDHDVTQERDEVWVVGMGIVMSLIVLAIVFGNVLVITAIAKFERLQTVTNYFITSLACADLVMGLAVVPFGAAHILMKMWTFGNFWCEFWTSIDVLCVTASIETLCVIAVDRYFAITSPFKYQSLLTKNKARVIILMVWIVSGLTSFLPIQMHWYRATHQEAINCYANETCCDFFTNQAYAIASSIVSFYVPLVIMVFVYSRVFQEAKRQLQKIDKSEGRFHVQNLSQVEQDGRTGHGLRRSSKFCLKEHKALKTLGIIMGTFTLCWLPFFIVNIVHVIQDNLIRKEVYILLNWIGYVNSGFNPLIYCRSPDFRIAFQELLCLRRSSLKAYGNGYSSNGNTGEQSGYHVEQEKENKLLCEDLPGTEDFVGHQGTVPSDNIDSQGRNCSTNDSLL
For experiment [6], the target named is AP-2 complex subunit beta (Homo sapiens) (UniProt P63010). Briefly: inhibitors of arrestin peptide binding to AP2, pilot screen, biochemical, validation set, GST-AP2 beads, flow cytometry (AID 504541;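 active = inhibition above 54%, about 3 SD of non-fluorescent compounds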;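 note: AP2 carries R879A mutation and is captured from E. coli lysate; bead-bound FITC arrestin peptide fluorescence measuring arrestin peptide binding to AP2; 0% = DMSO wells and 100% = excess unlabeled arrestin peptide control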). The note with it: FITC arrestin peptide, at 10 µM, stronger effect = higher value, AP2 beta2 appendage fragment, R879A mutant.
AP-2 complex subunit beta (Homo sapiens), sequence (P63010 whole entry, looked up, the tested form may be a part, one chain of several): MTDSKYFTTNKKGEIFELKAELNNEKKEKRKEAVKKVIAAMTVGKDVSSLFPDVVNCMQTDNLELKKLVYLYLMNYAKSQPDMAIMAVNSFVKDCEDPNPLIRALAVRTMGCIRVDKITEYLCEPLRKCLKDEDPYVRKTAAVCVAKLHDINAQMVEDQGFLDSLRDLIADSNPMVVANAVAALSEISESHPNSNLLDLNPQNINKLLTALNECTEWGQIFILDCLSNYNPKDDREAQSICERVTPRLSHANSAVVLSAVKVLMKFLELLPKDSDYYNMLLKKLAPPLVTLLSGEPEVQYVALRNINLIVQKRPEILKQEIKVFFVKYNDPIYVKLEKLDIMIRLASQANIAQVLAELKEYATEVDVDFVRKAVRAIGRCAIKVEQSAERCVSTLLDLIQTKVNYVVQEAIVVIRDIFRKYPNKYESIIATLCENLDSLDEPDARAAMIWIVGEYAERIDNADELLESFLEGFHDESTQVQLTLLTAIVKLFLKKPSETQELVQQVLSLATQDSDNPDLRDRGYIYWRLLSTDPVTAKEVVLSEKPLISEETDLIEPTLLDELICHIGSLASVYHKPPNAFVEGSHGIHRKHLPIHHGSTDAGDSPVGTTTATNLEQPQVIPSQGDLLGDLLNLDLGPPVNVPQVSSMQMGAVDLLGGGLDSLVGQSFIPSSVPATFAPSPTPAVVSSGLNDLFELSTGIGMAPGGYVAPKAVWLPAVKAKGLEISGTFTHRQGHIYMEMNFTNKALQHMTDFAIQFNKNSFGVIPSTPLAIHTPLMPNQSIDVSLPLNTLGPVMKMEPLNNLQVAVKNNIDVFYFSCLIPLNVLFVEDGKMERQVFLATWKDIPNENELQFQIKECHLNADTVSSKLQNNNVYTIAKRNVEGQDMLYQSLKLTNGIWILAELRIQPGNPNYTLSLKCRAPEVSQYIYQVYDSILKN
The nature of experiment [7]: yeast V-ATPase proton transport modulators, S. cerevisiae, pHLuorin, HTS validation (AID 504600; in the data active = response above about 15%;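 note: plate controls were DMSO for no effect and reference compound for full effect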). The note with it: S. cerevisiae pHLuorin cytosolic pH, at 10 µM, stronger effect = higher value.
Experiment [8] deals with anti-desmoglein-3 scFv antibody binding to human DSG3. Briefly: inhibitors of anti-DSG3 scFv binding to DSG3, pilot screen, biochemical, validation compound set, bead-based, flow cytometry (AID 588368;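 active = binding below the plate cutoff, the plate median minus 3 SD, with a reading above zero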;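 note: signal is the median channel fluorescence of bead-bound GFP antibody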). The note with it: Protein G beads, DSG3-Fc, scFv-GFP binding, at 10 µM, stronger effect = lower value.
Experiment [9] in a line: inhibitors of fungal efflux pumps CDR1, CDR2, MDR1, pilot screen, validation compound set, multiplex, phenotypic (AID 588506;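 active = efflux inhibition above 0.42, the validation set average plus 4 SD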;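 note: Nile Red retained in cells so higher fluorescence means more efflux inhibition; 0 = negative control wells and 1 = enniatin B 25 µM full block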). The note with it: S. cerevisiae pump-expressing triplex, Nile Red efflux flow cytometry; at 10 µM; stronger effect = higher value; the pumps come from Candida albicans.
Experiment [10] addresses ATP-binding cassette sub-family B member 6 (Homo sapiens) (UniProt Q9NP58). Briefly: ABCB6 transporter inhibitors, pilot screen, K562-ABCB6 cells, flow cytometry, validation set (AID 588550).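 Note: 0% = DMSO wells and 100% = benzethonium chloride 70 µM positive control.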 The note with it: K562-ABCB6 porphyrin accumulation, 1 h, at 10 µM, stronger effect = higher value.
A short description of experiment [11]: promoters of myeloid differentiation in arrested cells, primary screen, cell-based, GFP/MAC1 double positive, flow cytometry, validation set (AID 588685;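 active = differentiation response of at least 50%, scaled between solvent and reference control, from cells with both markers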;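 note: compound exposure lasts four days before antibody staining and flow analysis; 0% = DMSO wells and 100% = 5 µM fulvestrant positive control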). The note with it: ER-HoxA9 marrow cells, stronger effect = higher value, normalized: vehicle 0, fulvestrant 100.

Activity calls are given as the source filed them.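 Rule for the calls, unless noted: active = inhibition above the screen-wide mean plus 3 SD, about 51%; inactive = the rest.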

ATP-binding cassette sub-family B member 6 (Homo sapiens), sequence (Q9NP58 whole entry, looked up): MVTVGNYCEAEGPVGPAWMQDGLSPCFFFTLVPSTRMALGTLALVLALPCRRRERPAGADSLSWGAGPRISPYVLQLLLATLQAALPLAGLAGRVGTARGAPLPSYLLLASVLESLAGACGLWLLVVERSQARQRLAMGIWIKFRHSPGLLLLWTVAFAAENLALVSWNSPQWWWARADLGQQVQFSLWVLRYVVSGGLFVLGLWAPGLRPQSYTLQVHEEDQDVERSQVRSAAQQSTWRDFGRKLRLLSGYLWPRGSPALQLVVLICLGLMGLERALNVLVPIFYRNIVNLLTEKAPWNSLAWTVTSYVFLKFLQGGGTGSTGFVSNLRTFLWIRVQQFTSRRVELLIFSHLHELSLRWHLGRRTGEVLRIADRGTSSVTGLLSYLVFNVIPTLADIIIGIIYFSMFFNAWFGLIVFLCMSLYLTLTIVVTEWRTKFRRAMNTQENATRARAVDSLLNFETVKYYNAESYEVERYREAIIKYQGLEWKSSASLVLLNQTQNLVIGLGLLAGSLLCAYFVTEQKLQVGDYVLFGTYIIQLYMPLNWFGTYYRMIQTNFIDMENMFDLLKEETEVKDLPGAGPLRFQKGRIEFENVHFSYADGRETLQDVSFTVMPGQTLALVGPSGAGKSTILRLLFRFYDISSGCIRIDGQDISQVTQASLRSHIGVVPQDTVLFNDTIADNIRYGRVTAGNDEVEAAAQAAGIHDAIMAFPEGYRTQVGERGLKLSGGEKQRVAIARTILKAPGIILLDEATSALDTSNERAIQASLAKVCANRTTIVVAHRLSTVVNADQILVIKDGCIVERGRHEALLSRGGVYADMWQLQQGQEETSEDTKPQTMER
Beta-adrenergic receptor kinase 1 (Homo sapiens), sequence (P25098 whole entry, looked up): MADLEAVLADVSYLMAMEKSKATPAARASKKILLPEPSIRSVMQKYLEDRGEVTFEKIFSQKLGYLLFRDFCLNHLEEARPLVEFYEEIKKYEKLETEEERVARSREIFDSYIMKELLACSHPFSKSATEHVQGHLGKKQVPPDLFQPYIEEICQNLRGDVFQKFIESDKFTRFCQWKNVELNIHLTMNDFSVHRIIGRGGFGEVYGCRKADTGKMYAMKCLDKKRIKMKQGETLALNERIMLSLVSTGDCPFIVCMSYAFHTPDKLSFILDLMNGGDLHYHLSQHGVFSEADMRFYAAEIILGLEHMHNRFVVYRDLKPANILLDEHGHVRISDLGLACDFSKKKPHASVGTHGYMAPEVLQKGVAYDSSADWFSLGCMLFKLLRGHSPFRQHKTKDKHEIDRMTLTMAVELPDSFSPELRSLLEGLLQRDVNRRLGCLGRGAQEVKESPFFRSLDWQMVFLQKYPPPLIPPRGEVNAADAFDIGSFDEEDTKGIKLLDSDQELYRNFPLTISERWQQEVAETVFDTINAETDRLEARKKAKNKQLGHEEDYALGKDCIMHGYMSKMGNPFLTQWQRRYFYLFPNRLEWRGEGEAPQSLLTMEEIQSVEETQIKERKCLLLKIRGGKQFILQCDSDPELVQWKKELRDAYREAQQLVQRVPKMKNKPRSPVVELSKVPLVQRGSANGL

As a reminder, the inhibition is the relative decrease from the control value, in per cent. Take `CC1(C)O[C@@H]2C[C@H]3[C@@H]4CCC5=CC(=O)C=C[C@]5(C)[C@@]4(F)[C@@H](O)C[C@]3(C)[C@]2(C(=O)CO)O1`: the double positive events in [1] was 61.2%. For the same compound, the vesicle binding response in experiment [1] was 123% (inactive). Also, the figures for the inhibition in experiment [2], in experiment [6] and in experiment [10] were 0.25% (inactive), -3.89% (inactive) and 2% (inactive), respectively. Moreover, in experiment [3], the superoxide response (% of plate) was 91.8% (inactive). Further, the aptamer binding inhibition in [4] was -1% (inactive). Further, the response in experiment [5] is 10.2% (inactive); in experiment [7], -1.77% (inactive). For the same compound, the binding (% of control) in experiment [8] was 107% (inactive). Besides, in experiment [9], the efflux inhibition (fraction of control) was -0.22 (inactive). Further, the differentiation response in experiment [11] is 40.8% (inactive).

In turn, `CCOC(=O)/C=C1\NC(C)(C)Cc2cc(OC)c(OC)cc21` showed a double positive events in experiment [1] of 59.2%. Further, the vesicle binding response in experiment [1] is 271% (inactive). The inhibition in [2] was 5.03% (inactive); in [6], -4.08% (inactive); in experiment [10], 7% (inactive). In addition, the superoxide response (% of plate) in experiment [3] is 102% (inactive). Also, the aptamer binding inhibition in experiment [4] is 4% (inactive). Moreover, the results for the response in experiment [5] and in [7] were 9.33% (inactive) and -1.95% (inactive), respectively. Further, the binding (% of control) in [8] was 101% (inactive). For the same compound, the efflux inhibition (fraction of control) in [9] is 0.08 (inactive). In addition, the differentiation response in experiment [11] was 31.2% (inactive).

With `Cc1oc2c(CN3CCCC3)c(O)ccc2c(=O)c1-c1ccc(Cl)cc1`, the double positive events in [1] came to 75.9%. Besides, the vesicle binding response in experiment [1] was 328% (inactive). For the same compound, the inhibition was 3.14% (inactive) in [2], 6.26% (inactive) in experiment [6] and 10% (inactive) in [10]. Further, in experiment [3], the superoxide response (% of plate) is 81.5% (inactive). In addition, the aptamer binding inhibition in [4] is 1% (inactive). Moreover, the response in experiment [5] is -23.2% (inactive); in [7] it was -0.55% (inactive). In addition, in [8], the binding (% of control) is 96.9% (inactive). In addition, in [9], the efflux inhibition (fraction of control) was 0 (inactive). For the same compound, the differentiation response in experiment [11] is -1.05% (inactive).

For `COC(=O)c1cc(OC)c(OC)cc1NC(=O)Nc1ccc(OC)cc1OC`, the double positive events in [1] is 58.5%. For the same compound, the vesicle binding response in experiment [1] is 105% (inactive). Also, the inhibition was -14.5% (inactive) in experiment [2], 11.9% (inactive) in [6] and 7% (inactive) in [10]. For the same compound, the superoxide response (% of plate) in experiment [3] was 82% (inactive). Besides, the aptamer binding inhibition in experiment [4] is 0% (inactive). For the same compound, the response in [5] is 5.38% (inactive); in [7] it was -1.21% (inactive). The binding (% of control) in experiment [8] was 100% (inactive). Also, the efflux inhibition (fraction of control) in experiment [9] is -0.205 (inactive). For the same compound, the differentiation response in [11] is 13% (inactive).

As for `Cc1cc(C(=O)NC(CC(C)C)C(=O)O)cc(C)c1[N+](=O)[O-]` (configuration not stated), the double positive events in experiment [1] was found to be 61.7%. Moreover, the vesicle binding response in experiment [1] is 204% (inactive). The inhibition was -2.43% (inactive) in experiment [2], 1.45% (inactive) in experiment [6] and 17% (inactive) in [10]. Moreover, the superoxide response (% of plate) in experiment [3] was 96.9% (inactive). In addition, in experiment [4], the aptamer binding inhibition is 4% (inactive). Besides, the response in experiment [5] was 1% (inactive); in experiment [7] it was -4.26% (inactive). In experiment [8], the binding (% of control) was 99% (inactive). The efflux inhibition (fraction of control) in experiment [9] is -0.12 (inactive). For the same compound, the differentiation response in [11] was -10.4% (inactive).

In experiment [1], `CCc1cc(=O)oc2cc(OCC=C(C)C)ccc12` displayed a double positive events of 66.7%. In addition, the vesicle binding response in experiment [1] is 297% (inactive). The figures for the inhibition in experiment [2], in experiment [6] and in experiment [10] were 26.9% (inactive), -1.05% (inactive) and 3% (inactive), respectively. For the same compound, the superoxide response (% of plate) in experiment [3] was 89.5% (inactive). The aptamer binding inhibition in [4] was 6% (inactive). Besides, the values for the response in experiment [5] and in experiment [7] were 1.45% (inactive) and -0.58% (inactive), respectively. In addition, the binding (% of control) in experiment [8] was 103% (inactive). Further, the efflux inhibition (fraction of control) in [9] was -0.03 (inactive). Moreover, in [11], the differentiation response was -18.4% (inactive).

`O=C(c1ccc([N+](=O)[O-])cc1)N1CCSC1c1ccccc1Cl` (configuration not stated) displayed a double positive events in experiment [1] of 77.4%. Further, the vesicle binding response in experiment [1] is 441% (inactive). Further, the inhibition in experiment [2] is -9.98% (inactive); in [6] it was -8.18% (inactive); in [10] it was 5% (inactive). The superoxide response (% of plate) in [3] was 91% (inactive). Moreover, the aptamer binding inhibition in experiment [4] was 4% (inactive). The response in [5] was -12.5% (inactive); in experiment [7], -2.22% (inactive). Further, in experiment [8], the binding (% of control) is 101% (inactive). Besides, the efflux inhibition (fraction of control) in experiment [9] was -0.1 (inactive). Moreover, the differentiation response in experiment [11] is 0.8% (inactive).

For `COc1cc(OC)c(C(=O)CCCN2CCCC2)c(OC)c1`, the double positive events in experiment [1] came to 65.4%. The vesicle binding response in [1] was 214% (inactive). In addition, the inhibition is -3.24% (inactive) in experiment [2], 1.36% (inactive) in experiment [6] and 10% (inactive) in [10]. In addition, the superoxide response (% of plate) in experiment [3] was 97.6% (inactive). Moreover, in experiment [4], the aptamer binding inhibition was 4% (inactive). The response was -11.1% (inactive) in [5] and 1.8% (inactive) in [7]. The binding (% of control) in experiment [8] is 109% (inactive). For the same compound, in experiment [9], the efflux inhibition (fraction of control) was 0.19 (inactive). In addition, the differentiation response in experiment [11] was -8.19% (inactive).

Take `CCN(Cc1cnn(C)c1)Cc1nc(C(c2ccccc2)c2ccccc2)no1`: the double positive events in experiment [1] stood at 61.8%. The vesicle binding response in experiment [1] was 168% (inactive). Moreover, the inhibition was 7.4% (inactive) in experiment [2], -13.6% (inactive) in [6] and 1% (inactive) in experiment [10]. The superoxide response (% of plate) in experiment [3] is 120% (inactive). Further, the aptamer binding inhibition in experiment [4] is -5% (inactive). The results for the response in [5] and in experiment [7] were -21.6% (inactive) and -8.11% (inactive), respectively. In addition, the binding (% of control) in experiment [8] is 98.8% (inactive). Also, in experiment [9], the efflux inhibition (fraction of control) was -0.04 (inactive). The differentiation response in experiment [11] is 16.7% (inactive).

As to `CN1CCN(C2=Nc3cc(Cl)ccc3Nc3ccccc32)CC1`, the double positive events in [1] is 61.7%. Moreover, the vesicle binding response in experiment [1] was 222% (inactive). For the same compound, the values for the inhibition in experiment [2], in experiment [6] and in experiment [10] were 31.2% (inactive), 9.21% (inactive) and -2% (inactive), respectively. In addition, in [3], the superoxide response (% of plate) is 84.7% (inactive). For the same compound, the aptamer binding inhibition in experiment [4] was -4% (inactive). Also, the figures for the response in experiment [5] and in [7] were -25% (inactive) and 6.59% (inactive), respectively. Besides, in [8], the binding (% of control) was 102% (inactive). Also, the efflux inhibition (fraction of control) in [9] is 0.04 (inactive). Besides, the differentiation response in experiment [11] was -5.97% (inactive).

`Cn1c2ccc(CC(=O)O)cc2c2cc(CC(=O)O)ccc21`: the double positive events in [1] was found to be 61.4%. Also, the vesicle binding response in experiment [1] was 244% (inactive). Besides, the inhibition in [2] is 10.5% (inactive); in experiment [6], 2.08% (inactive); in [10], 6% (inactive). Further, the superoxide response (% of plate) in experiment [3] was 92.3% (inactive). Further, the aptamer binding inhibition in [4] is 3% (inactive). Besides, the response is -8.9% (inactive) in experiment [5] and 1.83% (inactive) in experiment [7]. Also, in experiment [8], the binding (% of control) was 101% (inactive). The efflux inhibition (fraction of control) in experiment [9] is -0.21 (inactive). In addition, the differentiation response in experiment [11] was 8.8% (inactive).
